Screens: PubChem, National Center for Advancing Translational Sciences (NCATS)
Hits are enriched below; roughly 19% of the tested compounds scored in any of these assays.
KB-V1 MDR tox – KB-V1 MDR subline cytotoxicity. KB-V1 MDR cells viability, CellTiter-Glo, 72 h. Potency, µM (highest dose often 46.1 µM), usual class: cytotoxic. 400,000 tested, 3.4% active; further: nearly all actives have a fitted effect of over 60% in size
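qHTS viability screen in drug-selected KB-V1 MDR cells: 72 h compound treatment at 37 degrees C, ATP luminescence end point.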
KB-3-1 tox – KB-3-1 parental cell cytotoxicity. AID 1347075. KB-3-1 viability, CellTiter-Glo ATP luminescence, 72 h. Potency, µM (series often up to 46.1 µM), usual class: cytotoxic. 400,000 tested, 1.4% active; further: nearly all actives have a fitted effect of over 60% in size
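Parental KB-3-1 viability, qHTS format: 72 h compound exposure, 37 °C; CellTiter-Glo; media-only wells and DMSO plates as controls; concentration-effect fits on corrected data.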
HT1080-NT tox – kills 2HG-producing HT-1080-NT fibrosarcoma cells | HT-1080-NT fibrosarcoma viability, CellTiter-Glo ATP luminescence, 48 h | Potency, µM (series often up to 46.1 µM), usual class: cytotoxic | 360,000 tested, 1.6% active;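 further: NT is the 2HG producing partner of a matched IDH1 knockdown line; nearly all actives have a fitted effect of over 55% in size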
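HT-1080-NT fibrosarcoma cells (2HG-overproducing), 750 cells/well in RPMI with 5% FBS, dosed after 2 h and incubated 48 h at 37C. CellTiter-Glo luminescence normalized to DMSO and no-cell wells; concentration-response curves fitted and classed.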
TDP1 cell CPT – growth inhibition of DT40 Tdp1-/-;hTDP1 cells with camptothecin (screen for TDP1 inhibitors); 420,000 tested, 12% active; chicken DT40 Tdp1-/-;hTDP1 cells + 20 nM CPT, ATP luminescence, 48 h; Potency, µM (top dose mostly 46.2 µM), actives largely listed as inhibitors; further: nearly all actives have a fitted effect of over 55% in size
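Chicken DT40 Tdp1-/- cells complemented with human TDP1, 400 cells/well, exposed to compounds plus 20 nM camptothecin for at least 48 h at 37 C; viability read as ATP content by CellTiter-Glo luminescence.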
DT40 TDP1 no CPT – qHTS for Inhibitors of human tyrosyl-DNA phosphodiesterase 1 (TDP1): qHTS in cells in absence of CPT; 420,000 tested, 15% active; Potency, µM (titrated, usually from 46.2 µM), actives largely listed as inhibitors; DT40 Tdp1-/- hTDP1 cells, no CPT, ATP luminescence, 48 h; further: nearly all actives have a fitted effect of over 55% in size
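Readout: luminescence from CellTiter-Glo after 30 min in the dark at RT. Cells: DT40 Tdp1-/- with stable hTDP1, 400/well. Exposure: compounds alone, ≥48 hr, 37 °C.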
HT1080 IDH1KD tx – HT-1080 IDH1 knockdown cell toxicity (counter line); 360,000 tested, 2% active; HT-1080 IDH1 knockdown viability, ATP luminescence, 48 h; Potency, µM (highest dose often 46.1 µM), hits mostly cytotoxic
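% activity derives from luminescence (CellTiter-Glo), normalised to DMSO and no-cell wells. HT-1080-IDH1KD cells, 750/well, had 48 h compound exposure at 37 °C.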
Hits are given with their value; i = inactive; ? = inconclusive; nt = not tested or not shown; [ ] = dose if it differs, or a comment. The call rests on the fitted dose curve; in most records, active means well fitted curve in the direction sought with a large enough effect; inconclusive means small, poorly fitted or top-dose-only effect, or another doubt; inactive means no such curve, though single readings can be large; an effect the other way counts as inactive or inconclusive.

SMILES | KB-V1 MDR tox | KB-3-1 tox | HT1080-NT tox | TDP1 cell CPT | DT40 TDP1 no CPT | HT1080 IDH1KD tx
CCOC(=O)c1c(N)sc2c1CCC(CC)C2 (configuration not stated) | ? | i | i | i | i | i
COc1ccc(C(=O)NC(=S)NNC(=O)c2ccc(C)cc2)cc1 | i | ? | ? | ? | ? | ?
O=C(Nc1cccc(O)c1)c1ccc([N+](=O)[O-])cc1Cl | i | ? | i | 15µM | ? | i
COc1nc(N)nc2nc[nH]c12 | i | i | i | i | i | i
COc1cc(NC(=O)COC(=O)CSc2cc(C)ccc2C)c(C)cc1[N+](=O)[O-] | i | i | i | i | i | i
CCc1c(C)nc(SCc2cccnc2)[nH]c1=O | i | i | i | i | i | i
CN1/C(=C\C(=O)COC(=O)CNC(=O)c2ccc3ccccc3c2)C(C)(C)c2ccccc21 | i | i | i | 18µM | 10µM | i
O=c1oc2ccccc2c(N2CCCCC2)c1CN1CCCCC1 | i | i | i | i | i | i
CCOC(=O)c1cc(-c2ccccc2)n(CCC(=O)NC(C)CC)c1C (configuration not stated) | i | i | i[9.24 µM] | i | i | i
O=C(CSc1nc(-c2ccccc2)c(-c2ccccc2)[nH]1)NCc1ccco1 | 10µM | ? | ? | ? | ? | ?
C[C@H](O)[C@@H]1CN2CCc3c([nH]c4ccc(-c5ccc6c(c5)OCO6)cc34)[C@@H]2C[C@@H]1N(C)C(=O)Nc1ccc(F)cc1 | ? | 5.8µM | ? | 2.9µM | 5.2µM | 21µM
COc1ccc(C(=O)Nc2ccccc2C(=O)OCc2cc(=O)n3nc(C4CC4)sc3n2)cc1 | i | i | nt | i | i | nt
CCN(CC)CCCC(C)NC(=O)c1c(NC(=O)c2ccccc2)sc2c1CCCC2 (configuration not stated) | i | i | ? | 18.4µM | ? | ?
COC(=O)c1ccc(NC(=O)CC2C(=O)N(c3ccc(C)cc3)C(=O)N2CC(C)C)cc1 (configuration not stated) | 23µM | i | i | ? | ? | i
COc1ccc(NC(=O)CCCN2C(=O)/C(=C\c3ccco3)SC2=S)cc1 | ? | i | i | ? | 16µM | ?
O=C(c1ccccc1F)N1CCCC(c2ccccc2)C1 (configuration not stated) | 23µM | i | i | i | i | i
COc1ccc(-c2c[n+]3c4n2CCCCC4=C(c2ccccc2)C3)cc1 | i | ? | i | 3.26µM | 5.17µM | i
Cc1ccc(C)c(OCC(=O)N(C)CC(=O)Nc2ccc(Cl)c(C(F)(F)F)c2)c1 | i | i | i | ? | ? | i
COc1ccc(CCN2CC(C(=O)N3CCC(OC)CC3)CCC2=O)cc1 (configuration not stated) | i | i | i | i | i | i
Cc1ccccc1-n1nnnc1SCC(=O)NCC1CCCO1 (configuration not stated) | i | i | i | i | i | i
CCC1=NN(C(=O)c2ccc(C)cc2)C(O)(c2ccc(Br)cc2)C1 (configuration not stated) | 21µM | i | i | ? | ? | i
CN(C)CCCNC(=S)Nc1ccc(Br)cc1 | i | i | i | i | i | i
Cc1ccccc1NC(=S)N=Nc1c(O)n(C)c2ccc(S(=O)(=O)N3CCOCC3)cc12 | ? | ? | ? | 8.2µM | 7.3µM | 21µM
CSc1ncnc2[nH]ccc12 | i | i | i | i | i | i
O=C1NC(=S)S/C1=C\c1cc2ccccc2nc1N1CCCCC1 | i | ? | i | 21µM | 21µM | i
SMILES | KB-V1 MDR tox | KB-3-1 tox | HT1080-NT tox | TDP1 cell CPT | DT40 TDP1 no CPT | HT1080 IDH1KD tx
O=C(COc1ccccc1)Nc1ccc2nc(SCC(=O)N3CCOCC3)sc2c1 | nt | nt | nt | 18.4µM | 14.6µM | nt
O=C(N/N=C/c1c(O)ccc2ccccc12)c1ccc[n+](CCO)c1 | ? | i | i | 29µM | ? | ?
O=C(C=CC=Cc1ccccc1)c1ccc([N+](=O)[O-])cc1 | i | i | i | 23µM | 21µM | i
Cc1ccc(-c2ccc(CN3C(C)C(=O)N(Cc4cn(CC5CCCCC5)nn4)CCS3(=O)=O)cc2)cc1 (configuration not stated) | ? | ? | ? | 16µM | 16µM | ?
O=C(Cc1ccc2c(c1)OCCO2)Nc1cc(Cl)ccc1N1CCOCC1 | i | i | i | 16.4µM | ? | i
COc1ccc(NC(=O)c2cnc(N3CCOCC3)c3ccccc23)cc1OC | i | i | nt | ? | ? | nt
Cc1ccc2c(c1)-c1c(cnn1CC(=O)N1CCN(c3cc(C)ccc3C)CC1)CO2 | ? | i | nt | ? | 18µM | nt
CCN(CC)CCNC(=O)C1CCCN(c2ncnc3onc(C)c23)C1 (configuration not stated) | i | i | nt | i | i | nt
CN1CCN(Cc2c(O)ccc3c(=O)c(Oc4ccccc4Cl)c(C(F)(F)F)oc23)CC1 | i | i | i | ? | i | i
O=C(C1CCCCC1)N1CCOc2ccc(CN3CCN(Cc4ccccn4)CC3)cc2C1 | nt | nt | nt | i[9.04 µM] | i | nt
CCN(CC(=O)Nc1ccc2c(c1)OCO2)Cc1nc2ccccc2c(=O)[nH]1 | i | i | i | ? | ? | i
CC1(c2ccc3c(c2)OCCO3)NC(=O)N(CC(=O)Nc2ccccc2F)C1=O (configuration not stated) | i | i | i | i | i | i
COc1ccc(N(CC(=O)Nc2ccc(OC)c(OC)c2)S(=O)(=O)c2ccccc2)cc1Cl | i | i | i | ? | ? | i
CCCc1cc(=O)[nH]c2nnc(SCC(=O)Nc3cccc(NC(C)=O)c3)n12 | i | i | i | ? | ? | i
O=C1C2C3C=CC(CC3)C2C(=O)N1c1cccc(Br)c1 (configuration not stated) | i | i | i | i | i | i
Nc1c(C(=O)N2CCOCC2)sc2nc(N3CCOCC3)c3c(c12)CCCC3 | i | i | i | ? | ? | i
COC(=O)c1ccc(CSC2=NC[C@@H]3[C@@H]4C(=O)N(Cc5ccccc5)C(=O)[C@@H]4[C@](C)(C(=O)OC)N23)cc1 | i | i | i | ? | 16.4µM | i
CC(C)Oc1cccc(C(=O)C2CCCN(C(=O)c3ccccn3)C2)c1 (configuration not stated) | i | i | i | 20.6µM | 10.3µM | i
CC(C)c1ccc(C(=O)Nc2ccc(-c3nc4ccccc4s3)c(Cl)c2)cc1 | i | i | nt | 6.5µM | 7.3µM | nt
